# Among all 13,000 compounds or so, about 3,200 (25%) showed an effect of 50% or more. The list shows a part of the results.
# Test system: P. falciparum stage V gametocytes
# Set-up: BacTiter-Glo ATP luminescence viability of purified stage V gametocytes in 384-well plates, per cent inhibition versus DMSO
# Settings: 48 h, 5 µM; inhibitor
row,SMILES,% Inhibition [%]
1,CNc1c2c(nc3ccc(NC(=O)CCCCCCc4ccccc4)cc13)CCCC2 [TCMDC-139066],79.48
2,c1ccc(Oc2ccc(Nc3ccnc(Nc4ccc5cn[nH]c5c4)n3)cc2)cc1 [TCMDC-138574],-56.78
3,COCc1nc(-c2ccccc2)nc(N2CCN(C(=O)NC(C)C)CC2)c1Cc1ccccc1F [TCMDC-124782],9.126
4,Oc1c(CN2CCC(Cc3ccccc3)CC2)cc(Cl)c2cccnc12 [TCMDC-124594],97.81
5,O=C(Cn1c(CCc2cccc(F)c2F)nc(=O)c2ccccc21)N(CCCN1CCCC1)Cc1ccc(-c2ccc(C(F)(F)F)cc2)cc1 [TCMDC-141055],113.5
6,CC(C)c1ccc(NC(=O)c2ccc(C(=O)NC3CCN(Cc4ccccc4)CC3)cc2)cc1 [TCMDC-136752],-24.91
7,O=C(/C=C/c1ccc(Cl)c(Cl)c1)N1CCC(CCN2CCC(c3c[nH]c4cnccc34)CC2)CC1 [TCMDC-140136],111.3
8,Cc1cc(C2CCN(CCCCNC(=O)c3ccc(NC(=O)c4ccc(Cl)cc4)cc3)CC2)c(C)cc1OCCN(C)C [TCMDC-138316],117.2
9,CCN(CC)CCOc1ccc(C(O)(C#CC(O)(c2ccc(C)cc2)c2ccc(OCCN(CC)CC)cc2)c2ccc(C)cc2)cc1 (centres unmarked) [TCMDC-137198],113
10,COc1ccc(CCNCCCCCCNCCCc2ccc(Cl)cc2)cc1OC [TCMDC-131280],105.1
11,Cc1cccc(CNc2nc(C)cc(NCCC(=O)NCCOc3ccccc3)n2)c1 [TCMDC-134884],13.93
12,CCOc1ccc(-c2nc(NC(=O)Cc3cccc(OC)c3)sc2C)cc1 [TCMDC-123618],-21.09
13,N#Cc1ccc(N[C@@H](CC2CCCCC2)C(=O)NCc2cc(F)c(F)cc2F)c2ccccc12 [TCMDC-136630],-9.58
14,Cn1c(C2CC3CCC(C2)N3CC2CCC(NC(=O)/C=C/c3ccc(Cl)c(Cl)c3)CC2)nc2ccccc21 (centres unmarked) [TCMDC-140342],-2.342
15,CC(Sc1n[nH]c(-c2ccccc2Br)n1)C(=O)Nc1ccc(F)cc1 (centres unmarked) [TCMDC-125115],-62.46
16,CCOc1cc(Br)c(C(C)NC(=O)c2cccc(OC)c2)cc1OCC (centres unmarked) [TCMDC-123742],47.1
17,Cc1cc(N2CCN(CC3CCN(C)CC3)CC2)nc(Nc2ccc(Br)cc2)n1 [TCMDC-137016],54.5
18,O=C(Nc1cccnc1)c1cc(-c2cccnc2)nc2ccc(Br)cc12 [TCMDC-125212],10.18
19,Cc1sc2nc(CSc3ccccc3)nc(N3CCN(CC(=O)N4CCCC4)CC3)c2c1C [TCMDC-125052],-14.62
20,N#Cc1c(Cl)cccc1Oc1ccc(S(=O)(=O)N2CCC(CN3CCC(c4c[nH]c5ccccc45)CC3)CC2)cc1 [TCMDC-140172],15.16
21,COC(=O)c1ccc2nc(-c3cc(-c4cccc(-c5ccccc5)c4)cnc3N)[nH]c2c1 [TCMDC-135320],-16.97

row,SMILES,% Inhibition [%]
1,O=C(Nc1ccc(C(F)(F)F)cc1)c1ccc(S(=O)(=O)NC2CCN(Cc3ccccc3)C2)cc1 (stereo not drawn) [TCMDC-133675],7.046
2,CC(C)N1CCC(N(Cc2ccc(-c3ccc(Cl)cc3)cc2)C(=O)Cn2c(CCc3cccc(F)c3F)cc(=O)c3ccccc32)CC1 [TCMDC-141363],102.7
3,Cc1noc(C)c1CN1CCCN(c2ccc3c(c2)CCN(Cc2ccc(-c4ncc[nH]4)cc2)CC3)CC1 [TCMDC-136548],-0.683
4,CCN1C(c2ccc(Cl)cc2)C(CNCc2ccccc2O)CC1(C)CO (stereo not drawn) [TCMDC-124672],-22.05
5,O=C(NCCCCN1CCC(c2ccc3c(c2OCCN2CCCC2=O)CCCC3)CC1)c1ccc(-c2ccc(C(F)(F)F)cc2)cc1 [TCMDC-138773],108.1
6,CCOC(=O)c1c(C)n(-c2ccc(Cl)cc2)c2ccc(OC(=O)C=Cc3ccccc3)cc12 [TCMDC-125715],-42.41
7,Fc1ccc2cc(C=Cc3ccncc3)[nH]c2c1 [TCMDC-137494],-53.7
8,N=C(N)c1ccc(C(=O)Nc2cccc(C(=N)N)c2)cc1 [TCMDC-137804],7.039
9,N#Cc1ccc2c(c1)CN(CCC1CCC(NC(=O)c3cc4cc(OC(F)(F)F)ccc4[nH]3)CC1)CC2 (centres unmarked) [TCMDC-139160],23.56
10,CCc1nc2c(cnn2CC)c(NC2CCOCC2)c1CNC(=O)N1CCOCC1 [TCMDC-136620],94.41
11,CC(C)(CNC(=O)[C@@H]1CCCN(CCOc2ccc(Cl)cc2)C1)c1nc(-c2ccc(Cl)c(O)c2)c(-c2ccncc2)[nH]1 [TCMDC-141125],7.649
12,Cc1ccc2nc(-c3ccccc3Nc3ccnc4cc(-c5nccs5)ccc34)[nH]c2c1 [TCMDC-138345],108.2
13,CN1CCC(C(=O)Nc2cccc(-c3ccc(-c4nc5ccc(F)cc5[nH]4)cc3)c2)CC1 [TCMDC-132185],12.21
14,Cn1c(NC(=O)C2CCC(CNC(=O)c3ccc(O)c(-c4cccc([N+](=O)[O-])c4)c3)CC2)nc2ccccc21 (centres unmarked) [TCMDC-140883],1.197
15,O=C(NCCCCN1CCC(c2ccc(OC(F)(F)F)cc2)CC1)c1ccc(NC(=O)c2ccc(Cl)cc2)cc1 [TCMDC-138327],35.48
16,Cc1cc(C)n(Cc2ccc(C(=O)NCC3CCCCC3)cc2)n1 [TCMDC-141404],-4.003
17,CC1CCCCC1N(C)C1CCN(CCCNC(=O)C=Cc2ccccc2Cl)CC1 (centres unmarked) [TCMDC-124442],1.29
18,Cc1cc(Nc2ccc3c(c2)CCC3)n2ncnc2n1 [TCMDC-123574],8.317
19,Cc1cc(N[C@@H](Cc2ccccc2)C(=O)NC2CCCC2)nc(NCCc2ccc(F)cc2)n1 [TCMDC-134784],110
20,O=C(Nc1cccnc1)c1ccc(-c2cc3ccncc3cc2OC2CCNCC2)s1 [TCMDC-134228],62.63

# — paper PMC4552634, “A New Set of Chemical Starting Points with Plasmodium falciparum Transmission-Blocking Potential for Antimalarial Drug Discovery” (PLoS ONE, 2015)
